Bioassay records from PubChem BioAssay.
NSD2 inh: blocks human histone methyltransferase NSD2 | NSD2 peptide methylation, AlphaScreen, 120 min | inhibition, % at 12.5 µM | 310,000 compounds, 0.54% hits | AID 743445; in the data active = inhibition above about 50%
SIRT5 block: inhibitors of human sirtuin-5 desuccinylase; 330,000 compounds, 1.1% hits; Q9NXA8; inhibition, % at 15 µM; Purified SirT5, succinyl-peptide AMC, trypsin-coupled fluorescence; AID 652115; in the data active = inhibition above about 15%
Target sequence (Q9NXA8 whole entry, looked up): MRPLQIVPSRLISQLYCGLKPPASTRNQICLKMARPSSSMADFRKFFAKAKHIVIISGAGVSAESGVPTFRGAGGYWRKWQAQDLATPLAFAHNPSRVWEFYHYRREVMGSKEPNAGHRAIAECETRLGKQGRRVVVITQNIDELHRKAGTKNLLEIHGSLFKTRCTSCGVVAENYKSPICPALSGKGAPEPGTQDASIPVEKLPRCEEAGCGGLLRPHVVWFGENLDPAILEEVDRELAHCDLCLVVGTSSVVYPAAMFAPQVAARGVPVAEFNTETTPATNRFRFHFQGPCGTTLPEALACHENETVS
CASP6 VEID inh: caspase-6 (human) enzyme inhibition; purified caspase-6, Z-VEID-R110 cleavage fluorescence; AID 686996; P55212; 350,000 compounds, 0.53% hits; inhibition, % at 12.5 µM;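 active = mean inhibition across replicates at least about 35%, with every replicate also reaching that limit, limit read from the data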;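 also: 0% = median of neutral control wells and 100% = no fluorescence left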
SUMO HTRF inh: SUMOylation inhibition. P63279. HTRF SUMOylation assay, SAE1/SAE2 + UBC9, in vitro. inhibition, % at 35 µM. 290,000 compounds, 0.36% hits. AID 2006; in the data active = inhibition above about 50%, passing the limit was not always enough
An asterisk follows results filed as active; x = no result shown; ! = not active in a repeat. Most compounds without a hit are left out; they make up all but 1.6% or so of the library.

SMILES	NSD2 inh	SIRT5 block	CASP6 VEID inh	SUMO HTRF inh
COc1cc(OC)c(-c2nn3c(C4CCCCC4)nnc3s2)cc1OC	-2	-5	43*	-6
C[C@H](CO)N1C[C@H](C)[C@@H](CN(C)CC2CCCCC2)Oc2ccc(NC(=O)Cc3ccccc3)cc2CC1=O	x	7	2	x
O=C(CSc1n[nH]c(=O)[nH]c1=O)Nc1ccc2c(c1)C(=O)c1ccccc1C2=O	x	9	3	88*
COc1ccccc1CNC(=O)C[C@H]1C[C@@H]2c3cc(NC(=O)c4ccc5c(c4)OCO5)ccc3O[C@@H]2[C@@H](CO)O1	x	2	6	x
CN1CCN(C(=O)C2=C[C@H](C3CCCCC3)C[C@H](OCc3ccc(CO)cc3)O2)CC1	x	30*!	0	0
CC(C)C(=O)Nc1ccc2c(c1)C(=O)N(C)[C@@H]1CC[C@H](CC(=O)Nc3ccccc3)O[C@H]1CO2	x	-1	5	x
CC(=O)OCCNc1cc(N2CCN(C)CC2)c2noc3c2c1C(=O)c1ccccc1-3	x	-2	-8	0
Cc1ccc(/C=C2\Oc3cc(OCC(=O)NN)ccc3C2=O)o1	12	0	3	59*
C[C@H]1CCCCO[C@H](CN(C)Cc2ccc(C(F)(F)F)cc2)[C@@H](C)CN([C@@H](C)CO)C(=O)c2cc(NS(=O)(=O)c3ccc(F)cc3)ccc2O1	x	23*	0	x
C[C@H]1CN([C@@H](C)CO)C(=O)Cc2cc(NS(=O)(=O)c3ccc(Cl)cc3)ccc2O[C@H]1CN(C)Cc1ccc(Oc2ccccc2)cc1	x	11	0	x
COc1ccc(S(=O)(=O)Nc2cccc3c2O[C@@H](CN(C)S(=O)(=O)c2c(C)noc2C)[C@H](C)CN([C@H](C)CO)C3=O)cc1	x	102*	1	x
COc1ccc(S(=O)(=O)Nc2ccc3c(c2)C(=O)N([C@@H](C)CO)C[C@@H](C)[C@@H](CN(C)S(=O)(=O)c2ccc(Cl)cc2)OCCCC[C@@H](C)O3)cc1	x	15*	2	x
COc1ccc(NC(=O)N(C)C[C@H]2Oc3ccc(NC(=O)Cn4cnnn4)cc3C(=O)N([C@H](C)CO)C[C@H]2C)cc1	x	5	6	x
Cn1nc(CSc2ccccc2)c(C=O)c1Cl	0	15*	2	20
C[C@H](CO)N1C[C@H](C)[C@@H](CN(C)C(=O)Nc2ccccc2F)Oc2cc(-c3ccccc3)ccc2S1(=O)=O	x	-2	1	x
CN1CCN(C(=O)C[C@@H]2CC[C@H](NC(=O)c3ccc4c(c3)OCO4)[C@H](CO)O2)CC1	x	-2	0	x
C[C@@H]1CN([C@H](C)CO)C(=O)Cc2cc(NS(C)(=O)=O)ccc2O[C@@H]1CN(C)CC1CC1	x	17*	3	x
Cc1c(N=Nc2ccc(O)cc2)c(=O)n(-c2ccccc2)n1C	-1	6	5	-17
CO[C@H]1CN(C)C(=O)c2cc(NS(C)(=O)=O)ccc2OC[C@@H](C)N(C(=O)c2ccc3c(c2)OCO3)C[C@@H]1C	x	x	-4	x
O=C(Nc1ccc(-c2ccccc2)cc1)[C@H]1[C@H](CO)[C@H]2Cn3c(cccc3=O)[C@H]2N1CC1CCCCC1	x	102*	x	x
O=C(O)CSC1CC(=O)N(c2ccc(F)cc2)C1=O (configuration not stated)	-1	0	-1	x
COc1ccc(CN2C[C@H](C)[C@@H](OC)CN(C)C(=O)c3ccc(NC(=O)c4nc5ccccc5s4)cc3OC[C@@H]2C)cc1	x	102*	0	x
C[C@H](CO)N1C[C@H](C)[C@H](CN(C)Cc2cccc(C(F)(F)F)c2)Oc2ncc(C#Cc3ccccc3)cc2C1=O	x	29*	2	x
CCn1c2ccccc2c2cc(N)ccc21	-6	x	x	28
O=S(=O)(c1ccc(F)cc1)N1CCCCN2[C@@H](CO)[C@@H](c3ccc(-c4ccccc4F)cc3)[C@@H]2C1	x	16*	-2	x
